# Laboratory results published in PubChem BioAssay (NCATS).
# Inconclusive results are not listed. Where a call stands in place of a potency, no number is given. Unmarked numbers belong to inactive results. The source made the active and inactive calls. Calls come from the whole dose curve; as a rule, active = well fitted inhibition curve with a large enough effect; inconclusive = small, poorly fitted or top-dose-only effect; inactive = flat fitted curve, though single readings scatter.
# Key:
# [1] = qHTS profiling for inhibitors of Plasmodium falciparum proliferation (AID 504749); for all read-outs here: nearly all actives have a fitted effect of over 60% in size; conditions: P. falciparum in erythrocytes, SYBR Green DNA, 72 h; for activity, negative = inhibition: at 28.7 µM (top of the series)
# How it was run: (§1)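 SYBR Green fluorescence (ex 485 nm, em 535 nm) reports parasite DNA after 72 h compound exposure of infected red cells at 0.3% parasitemia, 2.5% hematocrit; signal normalized to 0.29 uM artemisinin and vehicle wells.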
# [2] = test system: 3D7; assay: as above; conditions: P. falciparum in erythrocytes, SYBR Green DNA, 72 h; series mostly up to 28.7 µM
# How it was run: as §1
# [3] = test system: AA1029; assay: as above; conditions: P. falciparum in erythrocytes, SYBR Green DNA, 72 h; series mostly up to 28.7 µM
# How it was run: as §1
# [4] = test system: AS120; assay: as above; conditions: P. falciparum in erythrocytes, SYBR Green DNA, 72 h; series mostly up to 28.7 µM
# How it was run: as §1
# [5] = test system: ATS189; assay: as above; conditions: P. falciparum in erythrocytes, SYBR Green DNA, 72 h; series mostly up to 28.7 µM
# How it was run: as §1
# [6] = test system: ATS95; assay: as above; conditions: P. falciparum in erythrocytes, SYBR Green DNA, 72 h; series mostly up to 28.7 µM
# How it was run: as §1
# [7] = test system: C2A; assay: as above; conditions: P. falciparum in erythrocytes, SYBR Green DNA, 72 h; series mostly up to 28.7 µM
# How it was run: as §1
# [8] = test system: CP185; assay: as above; conditions: P. falciparum in erythrocytes, SYBR Green DNA, 72 h; series mostly up to 28.7 µM
# How it was run: as §1
# [9] = test system: CP191; assay: as above; conditions: P. falciparum in erythrocytes, SYBR Green DNA, 72 h; series mostly up to 28.7 µM
# How it was run: as §1
# [10] = test system: 7G8; assay: as above; conditions: P. falciparum in erythrocytes, SYBR Green DNA, 72 h; series mostly up to 28.7 µM
# How it was run: as §1
# Potency is the fitted concentration of half-maximal effect.
Compound,"activity, negative = inhibition ([1]; parasite line A) [%]","activity, negative = inhibition ([1]; parasite line B) [%]",Potency [2],Potency [3],Potency [4],Potency [5],Potency [6],Potency [7],Potency [8],Potency [9],Potency ([1]; parasite line A),Potency ([1]; parasite line B),Potency [10]
O=S(=O)(O)c1cc(I)c(O)c2ncccc12,12,-2.06,inactive,inactive,inactive,inactive,inactive,inactive,inactive,inactive,,,
Cc1ccc2nc(N)[nH]c(=O)c2c1Sc1ccncc1,,,,11.2 µM (active),4.47 µM (active),8.91 µM (active),,11.2 µM (active),5.01 µM (active),2.51 µM (active),7.94 µM (active),11.2 µM (active),5.62 µM (active)
CCCCCCCCCCCCCCCC(=O)NCCO,5.7,4.77,inactive,inactive,inactive,inactive,inactive,inactive,inactive,inactive,,,
CC(C(O)c1ccc(O)cc1)N1CCC(Cc2ccccc2)CC1 (stereo not given),,,,,8.91 µM (active),11.2 µM (active),,10 µM (active),8.91 µM (active),7.94 µM (active),,,8.91 µM (active)
CN(C)CCN(Cc1ccccc1)c1ccccn1,-2.14,9.22,inactive,,,,,inactive,inactive,inactive,,,inactive
Cc1cc(C(C#N)c2ccc(Cl)cc2)c(Cl)cc1NC(=O)c1cc(I)cc(I)c1O (stereo not given),8.49,7.42,inactive,inactive,inactive,inactive,inactive,inactive,inactive,inactive,,,
CCCc1c(OCCCCc2nn[nH]n2)ccc(C(C)=O)c1O,,-24.5,inactive,inactive,inactive,,inactive,inactive,inactive,,,,12.6 µM (active)
OCc1cc(C(O)CNCCCCCCOCCCCc2ccccc2)ccc1O (stereo not given),,-10.7,inactive,inactive,inactive,inactive,inactive,inactive,inactive,,,,
O=C1NS(=O)(=O)c2ccccc21,2.53,,inactive,inactive,inactive,inactive,,inactive,inactive,inactive,,,inactive
CN1CCC[C@@H]1Cc1c[nH]c2ccc(CCS(=O)(=O)c3ccccc3)cc12,-0.0666,-10.1,inactive,,,,,,inactive,5.01 µM (active),,,6.31 µM (active)
CSc1ccc2c(c1)C(N1CCN(C)CC1)Cc1ccccc1S2 (stereo not given),,,,,,,,,,,,,10 µM (active)
CN(C)CCCN1c2ccccc2Sc2ccc(Cl)cc21,,,,,,,11.2 µM (active),,,,,,10 µM (active)
NC(=O)N/N=C/c1ccc([N+](=O)[O-])o1,,,8.91 µM (active),,,,,,,,12.6 µM (active),,10 µM (active)
OCCN1CCN(CCCN2c3ccccc3Sc3ccc(Cl)cc32)CC1,,,,3.55 µM (active),3.98 µM (active),,,inactive,,3.16 µM (active),,,4.47 µM (active)
CC(CN1c2ccccc2Sc2ccccc21)N(C)C (stereo not given),8.14,-0.843,inactive,,,inactive,,inactive,inactive,inactive,,,8.91 µM (active)
CNCCC(Oc1ccc(C(F)(F)F)cc1)c1ccccc1 (stereo not given),-5.44,-9.25,inactive,,,,,,inactive,,,,11.2 µM (active)
CC(C)(C)NCC(O)COc1ccc(NC(=O)NC2CCCCC2)cc1 (stereo not given),,2.44,inactive,inactive,inactive,inactive,inactive,inactive,inactive,inactive,,,
CC(C)(C)C(=O)C(Oc1ccc(Cl)cc1)n1ccnc1 (stereo not given),,,10 µM (active),,10 µM (active),8.91 µM (active),,,inactive,,,,7.94 µM (active)
CCOc1nc2cccc(C(=O)O)c2n1Cc1ccc(-c2ccccc2-c2nn[nH]n2)cc1,-6.01,-13.6,inactive,,,inactive,,,inactive,inactive,,,8.91 µM (active)
C[C@]12C[C@H](O)[C@H]3[C@@H](CCC4=CC(=O)CC[C@@]43C)[C@@H]1CC[C@@H]2C(=O)CO,,,inactive,,,,,,,,,,inactive
Cc1c(Cl)cccc1Nc1ccccc1C(=O)O,-2.73,8.76,inactive,inactive,inactive,inactive,inactive,inactive,inactive,inactive,,,
CC[C@@]1(c2ccccc2)NC(=O)N(C)C1=O,-2.42,13.3,inactive,inactive,inactive,inactive,inactive,inactive,inactive,inactive,,,
